Assay results taken from PubChem BioAssay (NCATS).
Results filed as inconclusive are left out. Activity calls are given as the source filed them. Unless noted, calls follow the shape of the dose curve; as a rule, active = well fitted curve in the direction sought with a large enough effect; inconclusive = small, poorly fitted or top-dose-only effect, or another doubt; inactive = no such curve, though single readings can be large; an effect the other way counts as inactive or inconclusive.

Legend:
[1] = Validation screen for small molecules that induce DNA re-replication in MCF 10A normal breast cells (AID 463097); also: nearly all actives have a fitted effect of over 60% in size
Method in brief: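 Readout: Hoechst nuclear fluorescence intensity, 405 ex / 500-530 em, by scanning plate imager; re-replication scored as increase in nuclei with elevated DNA content. Cells exposed to compound 48 hr, 37 C, 5% CO2 beforehand.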

[2] = biological target: Ubiquitin carboxyl-terminal hydrolase 2 (Homo sapiens) (UniProt O75604); assay: qHTS Validation Assay for Inhibitors of Ubiquitin-specific Protease USP2a Using CHOP2 as the Reporter (AID 463106)
Method in brief: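 Inhibition is expressed relative to NEM as the full-inhibition control, with concentration-response curves classed by fit quality, magnitude and activity. Enzyme (USP2 core, 10nM) meets 25nM Ub-CHOP2 after compound preincubation; readings are taken at 60min.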

[3] = biological target: DNA polymerase III PolC-type (Bacillus subtilis (strain 168)) (UniProt P13267); assay: qHTS Validation Assay for the Inhibitors of DNA Replication in Gram-Positive Bacteria (AID 485295); also: potency is read from the fitted curve at half-maximal effect
Method in brief: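 Reconstituted B. subtilis holoenzyme (Pol III, beta clamp, SSB, primase) was preincubated with compound at room temperature, then given single-stranded circular M13Gori plus dNTPs and NTPs. EDTA-containing PicoGreen stopped the reaction, and dsDNA product was read by fluorescence.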

[4] = biological target: Tumor susceptibility gene 101 protein (Homo sapiens) (UniProt Q99816); assay: qHTS Validation Assay for Iinhibitors of HIV-1 Budding by Blocking the Interaction of PTAP/TSG101 (AID 485342; calls by dose curve)
Method in brief: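 Tsg101 binding domain (10 uM final) in pH 7.5 HEPES/NaCl/Tween 20/EDTA/TCEP buffer was mixed with pin-transferred compounds, then FITC-labeled PTAP peptide (50 nM final) was added; after 20 min at r.t., fluorescence polarization was read.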

[5] = biological target: Beta-2 adrenergic receptor (Homo sapiens) (UniProt P07550); assay: qHTS validation assay of beta-arrestin-biased ligands of beta2-adrenergic receptor (AID 485366)
Method in brief: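 qHTS, Tango cells, 1500 cells/well, DMEM + 1% FBS. Cpd 18 hr at 37 degrees C. Luciferin/ATP/CoA detection mix, 15 min RT, luminescence read. %Activity from corrected signal; CRC fit, curve class.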

[6] = biological target: Thioredoxin reductase 1, cytoplasmic (Rattus norvegicus) (UniProt O89049); assay: qHTS Assay for Substrates of Mammalian Selenoprotein Thioredoxin Reductase 1 (TrxR1) (AID 488772);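 also: series mostly up to about 57 µM; a drop in NADPH fluorescence below the no-compound background marks a TrxR1 substrate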
Method in brief: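 In this dual-purpose format, potential substrates are identified from the first fluorescence read after selenite addition, not from the 8-minute delta. Rat enzyme is preincubated with NADPH and then with compound at ~22 deg C.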

[7] = biological target: Thioredoxin reductase 1, cytoplasmic (Rattus norvegicus) (UniProt O89049); assay: qHTS Assay for Inhibitors of Mammalian Selenoprotein Thioredoxin Reductase 1 (TrxR1) (AID 488773); conditions: Potency: inhibition; also: nearly all actives have a fitted effect of over 40% in size; also: potency is read from the fitted curve at half-maximal effect
Method in brief: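 Inhibition is scored from the loss of NADPH fluorescence between first and last reads of an 8-min kinetic run. Selenite (400 uM) was the substrate, added after 15 min compound preincubation at room temperature.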

[8] = biological target: Flap endonuclease 1 (Homo sapiens) (UniProt P39748); assay: qHTS Validation Assay for the Inhibitors of Human Flap endonuclease 1 (FEN1) (AID 488816); also: potency is read from the fitted curve at half-maximal effect
Method in brief: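 Steps: add FEN1 (10 nM reagent) or buffer only; pin compounds; hold 15 min at room temperature; start with substrate, 50 nM final; read at 0 and 15 min; correct, normalize and fit a four-parameter Hill curve.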

[9] = biological target: M-phase phosphoprotein 8 (Homo sapiens) (UniProt Q99549); assay: qHTS Validation Assay for Inhibitors for MPP8 Chromodomain Interactions with Methylated Histone Tails (AID 488949); also: nearly all actives have a fitted effect of over 55% in size; also: potency is read from the fitted curve at half-maximal effect
Method in brief: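 MPP8 (50 nM) was preincubated with biotinylated H3(1-18)K9me3 peptide (50 nM) in PBS pH 7.4, 0.01% Tween-20 for 30 min at room temperature, then with compounds for 30 min; binding was detected by AlphaScreen.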

[10] = biological target: Methanococcus maripaludis chaperonin (MmCpn) (UniProt Q6LX38); assay: High-Throughput Screening for Modulators of Cytosolic Chaperonin Activity: MmCpn Primary Screen (AID 488978);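 also: 50 nM MmCpn enzyme hydrolysing 30 µM ATP at 37 °C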
Method in brief: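 MmCpn (50 nM final) was preincubated with compound 5 min at RT, then 30 uM ATP (final) was added and the reaction ran 10 min at 37C. ADP produced was detected by Transcreener HTRF (ex 320 nm; em 590/665 nm).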

[11] = biological target: Transient receptor potential cation channel subfamily V member 1 (Homo sapiens) (UniProt Q8NER1); assay: HTS Assay for Compounds that Act as Enhancers of the Vanilloid Receptor 1 (AID 488979)
Method in brief: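 TRPV1-expressing cells loaded with Fluo-8 calcium dye; compounds added and calcium influx read kinetically for 3 min (agonist phase), then capsaicin at EC20 added and read 2 min more for enhancement. Fluorescence ex 480/em 520 nm.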

[12] = biological target: Thyrotropin receptor (Homo sapiens) (UniProt P16473); assay: qHTS Assay for Antagonists of the Thyroid Stimulating Hormone Receptor (AID 488980); also: series mostly up to about 58 µM
Method in brief: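 HEK293 cells transfected with human TSHR, suspended in HEPES-buffered HBSS with 70 uM RO 20-1724, were treated with compounds plus TSH at EC80 (4 nM final). cAMP was measured by competitive HTRF (cryptate anti-cAMP antibody, cAMP-d2 acceptor).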

[13] = biological target: D(1A) dopamine receptor (Homo sapiens) (UniProt P21728); assay: HTS Assay for Allosteric Agonists of the Human D1 Dopamine Receptor: Primary Screen for Agonists (AID 488981)
Method in brief: (§1)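 Tetracycline-induced HEK293 T-REx cells force-coupled to calcium signalling were incubated overnight at 30 C and dye-loaded at room temperature. Calcium flux over 180 s after compound addition flagged agonists; a further 180 s read after EC20 dopamine flagged potentiators.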

[14] = biological target: D(1A) dopamine receptor (Homo sapiens) (UniProt P21728); assay: HTS Assay for Allosteric Agonists of the Human D1 Dopamine Receptor: Primary Screen for Potentiators (AID 488982); also: potency is read from the fitted curve at half-maximal effect
Method in brief: as §1

[15] = biological target: D(1A) dopamine receptor (Homo sapiens) (UniProt P21728); assay: HTS Assay for Allosteric Agonists of the Human D1 Dopamine Receptor: Primary Screen for Antagonists (AID 488983);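 also: calcium flux response to an EC80 dopamine challenge measured with no-wash dye; nearly all actives have a fitted effect of over 65% in size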; also: potency is read from the fitted curve at half-maximal effect
Method in brief: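 Kinetic fluorescence at 1 cycle/sec tracked intracellular calcium in force-coupled, tetracycline-inducible HEK293 T-REx D1 cells. Loss of response to an EC80 dopamine dose, given 180 s after compound, marked antagonists.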

[16] = qHTS Validation Assay to Find Inhibitors of Chronic Active B-Cell Receptor Signaling (AID 485345; active = well fitted curve in the direction sought with a large enough effect in the main read-out, with a control signal flat, not every such curve was filed as active; also: potency is read from the fitted curve at half-maximal effect)
Method in brief: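 TMD8 ABC-DLBCL cells with dox-inducible green luciferase–IκBα fusion and red native luciferase; compounds 46 uM–3 nM, 4 h at 37C with doxycycline in 0.5% FBS IMDM. Green/red ratio normalized to basal and 10 uM MG-132.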

[17] = Quantitative high throughput screen for delayed death inhibitors of the malarial parasite plastid, 96 hour incubation (AID 488745); also: nearly all actives have a fitted effect of over 70% in size; also: potency is read from the fitted curve at half-maximal effect
Method in brief: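 Readout is firefly luciferase luminescence from an integrated reporter in P. falciparum; lower signal marks inhibited growth. Cultures at 2% hematocrit and 0.1% parasitemia were treated with compound across two generations (96 h, 37 C, 5% CO2).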

[18] = Quantitative high throughput screen for delayed death inhibitors of the malarial parasite plastid, 48 hour incubation (AID 488752); also: nearly all actives have a fitted effect of over 65% in size; also: potency is read from the fitted curve at half-maximal effect
Method in brief: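 First, compound was pinned into RPMI 1640 medium containing 0.5% Albumax. Next, reporter-parasite-infected erythrocytes were added to 2% hematocrit and 0.1% parasitemia. After 48 h at 37 C under 5% CO2, luciferase detection reagent was added and luminescence read.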

[19] = biological target: Chromobox protein homolog 1 (Homo sapiens) (UniProt P83916); assay: qHTS Validation Assay for Inhibitors of HP1-beta Chromodomain Interactions with Methylated Histone Tails (AID 488953); also: nearly all actives have a fitted effect of over 50% in size; also: potency is read from the fitted curve at half-maximal effect
Method in brief: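 Disruption of preformed HP1-beta:H3K9me3 peptide complexes (both 50 nM, PBS pH 7.4 with 0.01% Tween-20) is measured by AlphaScreen after 30 min compound exposure at room temperature, using streptavidin donor and nickel chelate acceptor beads at 10 ug/mL final.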

[20] = biological target: ATP-dependent 6-phosphofructokinase (Trypanosoma brucei brucei) (UniProt O15648); assay: qHTS Validation Assay to Find Inhibitors of T. brucei phosphofructokinase (AID 485368); conditions: outcome: dose series up to 57.5 µM
Method in brief: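 Luminescent ADP detection measures PFK turnover of fructose-6-phosphate (0.5 mM) with ATP (0.1 mM) at pH 8.0. Reaction runs 45 min at room temperature with 1.25 nM enzyme; inhibitors tested as titrations up to 57 uM.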

Measured: Potency

Chain of ATP-dependent 6-phosphofructokinase (Trypanosoma brucei brucei) (O15648 whole entry, looked up): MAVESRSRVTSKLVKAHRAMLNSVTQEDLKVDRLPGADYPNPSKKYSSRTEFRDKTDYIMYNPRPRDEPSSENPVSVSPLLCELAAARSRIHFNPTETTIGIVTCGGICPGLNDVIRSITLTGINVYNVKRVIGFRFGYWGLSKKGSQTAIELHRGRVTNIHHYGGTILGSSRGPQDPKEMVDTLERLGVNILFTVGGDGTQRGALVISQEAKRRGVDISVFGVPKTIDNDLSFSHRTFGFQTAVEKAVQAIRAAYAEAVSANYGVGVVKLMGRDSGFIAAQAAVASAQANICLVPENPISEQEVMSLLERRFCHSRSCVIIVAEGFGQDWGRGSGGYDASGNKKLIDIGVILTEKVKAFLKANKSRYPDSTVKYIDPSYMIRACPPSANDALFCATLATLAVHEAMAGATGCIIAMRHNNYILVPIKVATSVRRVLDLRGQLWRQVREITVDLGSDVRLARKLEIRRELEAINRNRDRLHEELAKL
Chain of Beta-2 adrenergic receptor (Homo sapiens) (P07550 whole entry, looked up): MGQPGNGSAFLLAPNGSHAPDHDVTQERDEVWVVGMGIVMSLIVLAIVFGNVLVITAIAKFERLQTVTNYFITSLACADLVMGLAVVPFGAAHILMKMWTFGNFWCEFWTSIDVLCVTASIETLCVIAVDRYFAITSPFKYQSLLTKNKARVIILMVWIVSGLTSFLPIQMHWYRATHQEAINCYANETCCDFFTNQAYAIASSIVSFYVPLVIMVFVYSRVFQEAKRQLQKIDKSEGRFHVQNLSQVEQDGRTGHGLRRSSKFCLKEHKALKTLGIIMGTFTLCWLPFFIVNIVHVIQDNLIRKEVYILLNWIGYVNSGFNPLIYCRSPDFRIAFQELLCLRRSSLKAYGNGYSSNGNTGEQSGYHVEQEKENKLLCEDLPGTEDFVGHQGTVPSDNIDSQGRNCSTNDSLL
Chain of Transient receptor potential cation channel subfamily V member 1 (Homo sapiens) (Q8NER1 whole entry, looked up): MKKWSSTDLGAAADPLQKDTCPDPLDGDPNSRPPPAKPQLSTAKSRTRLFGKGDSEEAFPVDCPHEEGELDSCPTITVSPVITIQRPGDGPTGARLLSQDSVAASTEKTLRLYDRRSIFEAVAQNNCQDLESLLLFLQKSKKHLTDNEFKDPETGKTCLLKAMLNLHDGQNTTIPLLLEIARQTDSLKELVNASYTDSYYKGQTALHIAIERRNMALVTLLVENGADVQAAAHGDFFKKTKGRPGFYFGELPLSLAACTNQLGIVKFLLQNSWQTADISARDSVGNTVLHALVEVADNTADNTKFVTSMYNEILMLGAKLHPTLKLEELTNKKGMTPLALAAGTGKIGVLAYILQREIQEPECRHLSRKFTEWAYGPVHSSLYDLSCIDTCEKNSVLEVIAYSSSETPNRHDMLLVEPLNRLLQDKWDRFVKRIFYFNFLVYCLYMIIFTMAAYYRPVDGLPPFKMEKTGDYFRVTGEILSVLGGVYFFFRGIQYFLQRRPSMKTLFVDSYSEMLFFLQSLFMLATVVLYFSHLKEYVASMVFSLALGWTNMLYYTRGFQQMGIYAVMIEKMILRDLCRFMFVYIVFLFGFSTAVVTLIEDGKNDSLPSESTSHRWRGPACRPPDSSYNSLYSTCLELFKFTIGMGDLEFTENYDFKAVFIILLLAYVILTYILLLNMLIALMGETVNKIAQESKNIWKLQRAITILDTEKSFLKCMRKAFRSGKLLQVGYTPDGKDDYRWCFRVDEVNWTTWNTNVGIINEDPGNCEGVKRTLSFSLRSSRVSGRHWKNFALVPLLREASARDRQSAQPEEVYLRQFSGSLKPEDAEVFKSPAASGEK
Chain of Methanococcus maripaludis chaperonin (MmCpn) (Q6LX38 1-543): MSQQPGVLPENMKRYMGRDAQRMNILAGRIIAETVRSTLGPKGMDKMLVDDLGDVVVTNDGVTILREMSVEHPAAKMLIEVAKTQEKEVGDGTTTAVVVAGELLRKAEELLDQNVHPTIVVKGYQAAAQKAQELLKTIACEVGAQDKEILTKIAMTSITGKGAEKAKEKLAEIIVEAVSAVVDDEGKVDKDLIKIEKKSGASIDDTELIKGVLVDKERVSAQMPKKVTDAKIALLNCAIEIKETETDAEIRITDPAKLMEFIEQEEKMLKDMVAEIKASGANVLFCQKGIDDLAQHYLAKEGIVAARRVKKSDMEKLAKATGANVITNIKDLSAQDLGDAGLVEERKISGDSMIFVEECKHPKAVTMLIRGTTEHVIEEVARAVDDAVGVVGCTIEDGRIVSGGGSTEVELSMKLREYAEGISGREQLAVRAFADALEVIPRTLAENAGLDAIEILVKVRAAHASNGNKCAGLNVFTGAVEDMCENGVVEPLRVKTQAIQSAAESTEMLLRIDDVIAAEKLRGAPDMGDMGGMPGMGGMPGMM
Chain of Thyrotropin receptor (Homo sapiens) (P16473 whole entry, looked up): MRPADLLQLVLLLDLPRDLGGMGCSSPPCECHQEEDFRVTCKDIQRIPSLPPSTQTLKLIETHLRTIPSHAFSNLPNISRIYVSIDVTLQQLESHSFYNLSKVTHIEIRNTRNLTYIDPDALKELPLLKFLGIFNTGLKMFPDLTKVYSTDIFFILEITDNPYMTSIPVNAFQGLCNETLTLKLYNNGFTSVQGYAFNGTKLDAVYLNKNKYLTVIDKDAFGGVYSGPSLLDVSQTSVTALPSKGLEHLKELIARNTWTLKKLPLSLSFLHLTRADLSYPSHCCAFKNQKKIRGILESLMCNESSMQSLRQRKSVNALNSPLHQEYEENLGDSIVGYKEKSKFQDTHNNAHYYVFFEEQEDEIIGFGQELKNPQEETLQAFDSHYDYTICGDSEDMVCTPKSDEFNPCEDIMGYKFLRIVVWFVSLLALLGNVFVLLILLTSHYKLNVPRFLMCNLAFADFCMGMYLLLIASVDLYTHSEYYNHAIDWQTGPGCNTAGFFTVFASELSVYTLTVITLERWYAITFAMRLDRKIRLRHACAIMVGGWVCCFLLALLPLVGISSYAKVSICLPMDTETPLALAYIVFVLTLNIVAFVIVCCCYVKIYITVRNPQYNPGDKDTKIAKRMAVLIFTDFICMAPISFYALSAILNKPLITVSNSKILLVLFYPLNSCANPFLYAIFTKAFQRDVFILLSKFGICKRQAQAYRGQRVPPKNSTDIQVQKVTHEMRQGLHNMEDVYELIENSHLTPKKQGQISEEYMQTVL
Chain of Tumor susceptibility gene 101 protein (Homo sapiens) (Q99816 whole entry, looked up, the tested form may be a part): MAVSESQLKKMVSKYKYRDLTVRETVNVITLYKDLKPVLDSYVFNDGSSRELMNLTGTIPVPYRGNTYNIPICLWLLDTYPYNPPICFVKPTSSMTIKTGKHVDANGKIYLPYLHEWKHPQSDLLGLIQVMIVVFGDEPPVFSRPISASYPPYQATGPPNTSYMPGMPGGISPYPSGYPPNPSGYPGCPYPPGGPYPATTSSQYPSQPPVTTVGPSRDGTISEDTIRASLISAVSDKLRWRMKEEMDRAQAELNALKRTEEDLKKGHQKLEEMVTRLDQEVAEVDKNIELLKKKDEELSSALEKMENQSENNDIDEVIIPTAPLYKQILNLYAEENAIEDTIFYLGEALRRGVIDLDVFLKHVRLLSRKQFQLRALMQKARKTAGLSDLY
Chain of M-phase phosphoprotein 8 (Homo sapiens) (Q99549 whole entry, looked up): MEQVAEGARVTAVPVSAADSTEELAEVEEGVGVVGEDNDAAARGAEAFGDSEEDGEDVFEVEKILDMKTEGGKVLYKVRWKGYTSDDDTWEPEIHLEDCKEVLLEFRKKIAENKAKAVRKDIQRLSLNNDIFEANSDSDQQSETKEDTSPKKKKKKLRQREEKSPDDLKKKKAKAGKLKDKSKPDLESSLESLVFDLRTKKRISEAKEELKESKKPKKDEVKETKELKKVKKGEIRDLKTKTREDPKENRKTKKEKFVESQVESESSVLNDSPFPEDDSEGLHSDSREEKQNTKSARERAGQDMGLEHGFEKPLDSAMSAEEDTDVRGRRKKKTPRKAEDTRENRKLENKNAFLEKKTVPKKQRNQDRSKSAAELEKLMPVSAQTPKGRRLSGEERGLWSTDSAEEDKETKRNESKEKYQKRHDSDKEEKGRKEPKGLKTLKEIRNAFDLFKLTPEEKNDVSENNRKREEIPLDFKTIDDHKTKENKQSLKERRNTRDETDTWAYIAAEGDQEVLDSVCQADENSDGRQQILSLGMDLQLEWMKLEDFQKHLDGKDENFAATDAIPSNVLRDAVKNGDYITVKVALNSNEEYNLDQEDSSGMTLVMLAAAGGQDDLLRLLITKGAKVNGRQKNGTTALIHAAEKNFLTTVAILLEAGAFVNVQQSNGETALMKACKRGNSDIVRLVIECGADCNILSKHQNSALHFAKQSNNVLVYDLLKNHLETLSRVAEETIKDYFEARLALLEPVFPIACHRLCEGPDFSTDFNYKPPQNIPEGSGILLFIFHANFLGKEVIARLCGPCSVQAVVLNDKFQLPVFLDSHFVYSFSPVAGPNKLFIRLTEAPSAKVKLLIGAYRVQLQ
Chain of Thioredoxin reductase 1, cytoplasmic (Rattus norvegicus) (O89049 whole entry, looked up): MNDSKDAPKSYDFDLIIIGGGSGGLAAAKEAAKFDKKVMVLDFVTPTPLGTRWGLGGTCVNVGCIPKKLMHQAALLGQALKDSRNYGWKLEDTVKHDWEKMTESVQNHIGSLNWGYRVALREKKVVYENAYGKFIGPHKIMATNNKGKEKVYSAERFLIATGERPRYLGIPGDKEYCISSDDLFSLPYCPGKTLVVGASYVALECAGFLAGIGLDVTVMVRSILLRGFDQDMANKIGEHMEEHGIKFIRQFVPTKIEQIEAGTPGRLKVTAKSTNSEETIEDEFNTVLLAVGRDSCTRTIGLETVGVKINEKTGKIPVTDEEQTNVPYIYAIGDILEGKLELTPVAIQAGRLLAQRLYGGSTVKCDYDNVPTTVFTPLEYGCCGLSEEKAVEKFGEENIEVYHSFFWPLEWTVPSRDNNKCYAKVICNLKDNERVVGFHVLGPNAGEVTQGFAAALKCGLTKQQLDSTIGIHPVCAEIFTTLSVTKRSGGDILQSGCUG
Chain of Chromobox protein homolog 1 (Homo sapiens) (P83916 whole entry, looked up): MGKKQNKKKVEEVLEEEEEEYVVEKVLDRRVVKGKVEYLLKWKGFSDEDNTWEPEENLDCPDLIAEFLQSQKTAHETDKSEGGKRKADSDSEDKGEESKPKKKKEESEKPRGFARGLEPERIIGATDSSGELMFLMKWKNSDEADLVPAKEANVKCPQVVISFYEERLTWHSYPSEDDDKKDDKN

CCCC(C(=O)OCCN(CC)CC)(c1ccccc1)c1ccccc1
inactive: [1] | [2] | [3] | [4] | [5] | [6] | [7] | [8] | [9] | [10] | [11] | [12] | [13] | [14] | [15]

COCCc1ccc(OCC(O)CNC(C)C)cc1 (stereo unspecified)
inactive: [1] | [2] | [3] | [4] | [16] | [17] | [18] | [6] | [7] | [8] | [9] | [19] | [10] | [11] | [12] | [13] | [14] | [15]

C[N+](C)(C)CCOC(N)=O
inactive: [1] | [2] | [3] | [4] | [16] | [5] | [18] | [7] | [8] | [9] | [19] | [10] | [12] | [14] | [15]

O=C(O)CCCCCCCC(=O)O
inactive: [1] | [2] | [3] | [4] | [16] | [5] | [17] | [18] | [8] | [9] | [19] | [10] | [11] | [12] | [14] | [15]

CC(C)NNC(=O)c1ccncc1
inactive: [1] | [2] | [3] | [4] | [16] | [5] | [18] | [7] | [8] | [9] | [19] | [10] | [11] | [12] | [14] | [15]

CCc1c(C)[nH]c2c1C(=O)C(CN1CCOCC1)CC2 (stereo unspecified)
inactive: [1] | [3] | [4] | [16] | [5] | [20] | [18] | [6] | [8] | [9] | [10] | [11] | [12] | [13] | [14]
active: [7] 29.9 µM | [15] 14.1 µM

CC(=O)[C@]1(O)Cc2c(O)c3c(c(O)c2[C@@H](O[C@H]2C[C@H](N)[C@H](O)[C@H](C)O2)C1)C(=O)c1ccccc1C3=O
inactive: [1] | [5] | [6] | [10] | [12]
active: [3] 1.06 µM | [17] 3.29 µM | [18] 3.7 µM | [8] 26.7 µM | [9] 28.2 µM | [19] 39.8 µM | [14] 2.91 µM

C#CCN(C)CCCOc1ccc(Cl)cc1Cl
inactive: [1] | [3] | [4] | [5] | [20] | [18] | [7] | [8] | [9] | [19] | [10] | [11] | [13] | [14] | [15]

CNC1(C)C2CCC(C2)C1(C)C (stereo unspecified)
inactive: [1] | [3] | [4] | [16] | [5] | [20] | [18] | [8] | [9] | [19] | [10] | [12] | [14] | [15]

COCCOC(=O)C1=C(C)NC(C)=C(C(=O)OC(C)C)C1c1cccc([N+](=O)[O-])c1 (stereo unspecified)
inactive: [1] | [3] | [4] | [5] | [20] | [7] | [8] | [9] | [10] | [11] | [12] | [14] | [15]
active: [16] 9.2 µM

CC[N+](C)(C)c1cccc(O)c1
inactive: [1] | [3] | [4] | [16] | [5] | [20] | [18] | [6] | [9] | [19] | [10] | [12] | [13] | [14] | [15]

CC(C)[N+](C)(CCOC(=O)C1c2ccccc2Oc2ccccc21)C(C)C
active: [18] 4.65 µM
inactive: [1] | [3] | [4] | [16] | [5] | [20] | [6] | [7] | [8] | [9] | [19] | [10] | [11] | [12] | [13] | [14] | [15]

CO[C@@]1(NC(=O)CSCC#N)C(=O)N2C(C(=O)O)=C(CSc3nnnn3C)CS[C@@H]21
inactive: [1] | [3] | [4] | [16] | [5] | [20] | [17] | [18] | [6] | [8] | [9] | [10] | [11] | [13] | [14] | [15]
